From PubChem
HP1b binding inh: HTS for Inhibitors of HP1-beta Chromodomain Interactions with Methylated Histone Tails | Chromobox protein homolog 1 (Homo sapiens), P83916 | AlphaScreen HP1-beta / biotin-H3K9me3 peptide binding | Potency, µM (doses to about 114 µM), without a hit: at the top dose activity change, negative = inhibition, actives largely listed as inhibitors | 390,000 compounds, 0.56% hits | AID 540317, 2011; note: potency is the fitted concentration of half-maximal effect; nearly all actives have a fitted effect of over 70% in size
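Compound inhibition of the preformed complex between 50 nM HP1-beta and 50 nM biotinylated H3K9me3 peptide was read by AlphaScreen. Buffer was PBS pH 7.4 with 0.01% Tween-20. Incubations ran 30 min at room temperature, with 10 ug/mL donor/acceptor beads.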
JMJD2A Tudor inh: qHTS Assay for Inhibitors of JMJD2A-Tudor Domain. AlphaScreen JMJD2A-Tudor / H3K4me3 peptide binding. 390,000 compounds, 4.4% hits. Lysine-specific demethylase 4A (Homo sapiens), O75164. Potency, µM (top dose mostly 114 µM), for the others: at the top dose activity change, negative = inhibition, usual class: inhibitors; note: potency is the fitted concentration of half-maximal effect; % is set by controls: 0 for no effect and ±100 for the full control effect; nearly all actives have a fitted effect of over 50% in size
PI5P4Ka inh: qHTS for Inhibitors of phosphatidylinositol 5-phosphate 4-kinase (PI5P4K) | max response, % | PI5P4Kalpha enzyme, ADP-Glo luminescence, 60 min; stronger effect = lower value | 330,000 compounds, 1.2% hits | Phosphatidylinositol 5-phosphate 4-kinase type-2 alpha (Homo sapiens), P48426; active = max response of -50% or lower; inconclusive = between -30% and -50%; inactive = -30% or higher; note: value at the top dose of about 77 µM; % is set by controls: 0 for no effect and ±100 for the full control effect
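Compounds were pin-transferred onto PI5P4Kalpha and substrate in HEPES pH 7.4 buffer with EGTA, CHAPS and 5% DMSO. ATP (5 microM final) started the reaction, which ran 60 minutes at room temperature before ADP-Glo detection.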
L3MBTL1 block: qHTS Assay for the Inhibitors of L3MBTL1; 230,000 compounds, 0.66% hits; AlphaScreen L3MBTL1–H3K9me1 peptide binding; Lethal(3)malignant brain tumor-like protein 1 (Homo sapiens), Q9Y468; Potency, µM (doses to about 57.1 µM), for inactives: at the top dose activity, negative = inhibition, usual class: inhibitors; note: potency is the fitted concentration of half-maximal effect; % is set by controls: 0 for no effect and ±100 for the full control effect; nearly all actives have a fitted effect of over 60% in size
Target sequence (Q9Y468 whole entry, looked up): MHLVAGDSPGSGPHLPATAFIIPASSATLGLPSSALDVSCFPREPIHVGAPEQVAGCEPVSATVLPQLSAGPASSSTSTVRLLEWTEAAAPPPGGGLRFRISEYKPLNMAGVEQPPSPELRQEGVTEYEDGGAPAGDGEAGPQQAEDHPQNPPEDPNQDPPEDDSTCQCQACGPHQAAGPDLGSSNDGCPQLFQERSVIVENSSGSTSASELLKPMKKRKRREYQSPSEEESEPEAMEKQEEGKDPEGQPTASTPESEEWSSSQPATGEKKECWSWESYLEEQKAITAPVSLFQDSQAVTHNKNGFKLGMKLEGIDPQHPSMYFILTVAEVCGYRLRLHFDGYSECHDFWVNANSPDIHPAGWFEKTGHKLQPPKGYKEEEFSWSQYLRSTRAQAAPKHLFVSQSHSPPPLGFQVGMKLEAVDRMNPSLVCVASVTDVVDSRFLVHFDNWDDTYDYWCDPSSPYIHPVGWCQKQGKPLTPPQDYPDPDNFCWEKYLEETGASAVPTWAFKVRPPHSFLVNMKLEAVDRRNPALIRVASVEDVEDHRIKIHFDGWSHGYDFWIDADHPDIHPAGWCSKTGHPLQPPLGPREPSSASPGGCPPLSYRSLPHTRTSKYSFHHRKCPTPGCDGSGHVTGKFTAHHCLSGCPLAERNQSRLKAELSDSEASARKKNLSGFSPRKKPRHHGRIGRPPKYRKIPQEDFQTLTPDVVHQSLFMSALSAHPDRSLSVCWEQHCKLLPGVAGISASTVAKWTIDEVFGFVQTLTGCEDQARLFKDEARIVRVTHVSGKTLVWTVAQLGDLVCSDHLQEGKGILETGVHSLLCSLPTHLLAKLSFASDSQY
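AlphaScreen proximity signal between nickel-chelate acceptor and streptavidin donor beads (final 10 ug/mL) reports binding of 50 nM L3MBTL1 to 75 nM biotin-H3 K9me1 peptide; complex incubated with compounds 30 min at room temperature; cefsulodin titration as control.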
BAZ2B block: qHTS Assay for Inhibitors of BAZ2B; AlphaScreen BAZ2B-H3K14Ac peptide displacement; Potency, µM (doses to about 114 µM), for the others: top-dose activity change, negative = inhibition, actives largely listed as inhibitors; Bromodomain adjacent to zinc finger domain protein 2B (Homo sapiens), Q9UIF8; 360,000 compounds, 4.4% hits; note: potency is the fitted concentration of half-maximal effect; % is set by controls: 0 for no effect and ±100 for the full control effect; nearly all actives have a fitted effect of over 60% in size
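Multi-concentration screen (max 110 uM) measuring displacement of acetylated histone H3 peptide from BAZ2B by AlphaScreen, using 50 nM protein, 50 nM peptide and 10 ug/mL streptavidin donor plus Ni-chelate acceptor beads.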
G9a inh: qHTS Assay for Inhibitors of Histone Lysine Methyltransferase G9a; Potency, µM (top dose mostly 102 µM), for inactives: at the highest dose activity, negative = inhibition, hits mostly inhibitors; Histone-lysine N-methyltransferase EHMT2 (Homo sapiens), Q96KQ7; AID 504332, 2011; G9a H3K9 monomethylation, AlphaScreen, 2 h; 350,000 compounds, 8.8% hits; note: potency is the fitted concentration of half-maximal effect; % is set by controls: 0 for no effect and ±100 for the full control effect; nearly all actives have a fitted effect of over 75% in size
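G9a (20 nM) was preincubated 15 min with compound, then reacted 2 h at room temperature with 500 nM biotin-H3K9 peptide and 20 µM SAM. Monomethyl-H3K9 detected by AlphaScreen using anti-H3K9me1 antibody.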
An asterisk follows results filed as active; ? = inconclusive; . = not tested or not shown; [ ] = another dose, or the depositor's remark. Shown are actives, neighbours in structure and some others; about 11% of the full set was active somewhere. Unless noted, calls come from the whole dose curve; as a rule, active = well fitted inhibition curve with a large enough effect; inconclusive = small, poorly fitted or top-dose-only effect; inactive = no such curve, though single readings can be large or run the other way.

SMILES	HP1b binding inh	JMJD2A Tudor inh	PI5P4Ka inh	L3MBTL1 block	BAZ2B block	G9a inh
COc1cccc(Nc2sc(C(=O)c3ccc(Cl)cc3)c(N)c2C(=O)NCCc2ccc(OC)c(OC)c2)c1	-15.9%	?	.	.	?	10µM*
CCN(CC)c1ccc(NC(=O)c2cccnc2)cc1	8.8%	-25.2%	6.2	.	?	10µM*
CCSc1nc2c(c(=O)[nH]c(=O)n2C)n1C/C=C(/C)Cl	14.7%	-1.9%	6.0	.	-4.7%	?
Cc1nnc2ccc(-c3ccc(NC(=O)c4ccc(Cl)nc4)cc3)nn12	.	.	.	1.2%	-34.8%	79.4µM*
N#C/C(=N\Nc1cccc([N+](=O)[O-])c1)C(=O)c1ccc(Br)cc1	?	39.8µM*	-12.6	-0.8%	39.8µM*	44.7µM*
O=C(/C=C/c1ccco1)NCCc1ccccc1	0.9%	-16.9%	-18.3	.	-8.9%	44.7µM*
O=C1CCCc2c1cc(C(=O)Nc1ccc(Br)cn1)c(=O)n2-c1ccccc1	23.2%	79.4µM*	-14.6	-4.9%	-4.2%	-38.1%[12.7 µM]
N#CC1=C(N)N(c2cccc(Cl)c2)C2=C(C(=O)CCC2)C1c1cc(CN2CCOCC2)cs1 (stereo not drawn)	3.6%	-9.7%	.	.	-35.9%	-21.9%[59 µM]
COc1cc(NC(=O)CCCN2C(=O)CCn3nc(-c4cn(C)c5ccccc45)cc32)cc(OC)c1	19.4%[57 µM]	-33.2%	.	.	-30.9%	-9.0%[59 µM]
COc1ccc(N(C(C)C(=O)NCc2ccco2)S(C)(=O)=O)cc1 (stereo not drawn)	35.8%	-14.8%	0.1	-3.3%	-30.3%	50.1µM*
CC(=O)Nc1ccc(NS(=O)(=O)c2ccccc2)cc1	27.5%	-11.0%	1.7	.	-16.0%	10.9%[59 µM]
Cc1ccc(NC(=O)C(=O)NCC(c2ccc3c(c2)OCO3)N2CCOCC2)c(C)c1 (stereo not drawn)	33.8%[57 µM]	3.2%	.	.	1.7%	-1.5%[59 µM]
COC(=O)NC(NC(=S)Nc1ccccc1OC)C(Cl)(Cl)Cl (stereo not drawn)	41.0%	-11.7%	6.4	-6.5%	7.2%	15.8µM*
CCC(CC)C(=O)NCc1nc2cccnc2n1Cc1ccc(F)cc1	7.7%[57 µM]	-8.4%	.	.	-1.3%	5.9%[59 µM]
CCc1nc2nc(C)c(NS(=O)(=O)c3ccc(F)cc3)c(=O)n2[nH]1	-11.0%	-2.8%	5.4	.	12.0%	25.1µM*
O=c1[nH]c2ccc(S(=O)(=O)N3CCCCC3)cc2o1	16.9%	?	.	-4.2%	-2.3%	?
O=C(Nc1cccc2cccnc12)OC(Cl)(Cl)Cl	29.8%	-24.0%	.	.	.	.
CN(O)/C=c1/ccc2c(n1)C(=O)C=CC=2	14.7%	20µM*	-12.3	20µM*	7.94µM*	10µM*
CCN1CCCC(OC(=O)c2cc(-c3ccc(C)cc3)nc3ccccc23)C1 (stereo not drawn)	12.8%	17.8µM*	7.9	-11.8%	.	?
O=C(CNc1cc(S(=O)(=O)N2CCOCC2)ccc1N1CCCC1)Nc1ccc(Cl)cc1F	.	.	2.9	.	.	.
Cc1cc(SCC(=O)NC(=O)NCc2ccco2)nc2ccccc12	23.8%	-18.2%	.	-1.6%	-11.0%	?
O=C(Nc1ccccc1)/C(=C\c1ccccc1)NC(=O)c1ccco1	11.5%	-4.8%	-5.2	.	-2.1%	.
O=C(C1CCN(S(=O)(=O)c2cccc3cccnc23)CC1)N1CCN(C2CCCCC2)CC1	38.1%	-26.9%	4.8	-4.8%	-3.1%	35.5µM*
Cc1ccc(Cl)cc1-n1ncc2c(Nc3cccc(C)c3C)ncnc21	-0.9%	-35.2%	.	.	-15.8%	-24.0%[59 µM]
Cc1cc(O)c(/C=N/Nc2cccc(Cl)c2)c(=O)o1	36.4%	-26.0%[11.4 µM]	5.6	5.2%	-7.2%	2.24µM*
